The values that follow come from PubChem BioAssay.

Where “and” joins values, the source holds several entries; their conditions need not be identical. Identical values can stand only once. More than one record can exist for a structure, and the calls need not agree. Calls of active or inactive are those of the source.

Assay [1] in a line: small molecules captured by biotinylated probe aFSTL3 – biochemical, small-molecule microarray, fluorescence 635/667, stem cell growth factor project, primary screen (AID 1064).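 Further: measures binding of the biotinylated anti-FSTL3 antibody to printed compounds.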 The conditions noted are these: higher = more signal.
Assay [2] in a line: binders from COS7 lysate, DM2A8 probe, primary screen, torsin A project, cell lysate, small-molecule microarray, fluorescence 635/667 (AID 1065). The settings on record: higher = more signal, COS7 lysate expressing mutant human TOR1A.
Assay [3] in a line: small molecules captured by biotinylated probe aFGF2 – biochemical, small-molecule microarray, fluorescence 635/667, stem cell growth factor project, primary screen (AID 1067).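 Further: measures binding of biotinylated aFGF2 protein to printed compounds on slides; z-score merges feature fluorescence and signal-to-noise across triplicate slides.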 The settings on record: higher = more signal.
Assay [4] is described as follows: small molecules captured by biotinylated probe aFGF10 – biochemical, small-molecule microarray, fluorescence 635/667, stem cell growth factor project, primary screen (AID 1071).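 Further: score merges 667 nm spot intensity and signal to noise from triplicate slides.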 The settings on record: higher = more signal.
Assay [5] deals with Neurogenic locus notch homolog protein 2 (Homo sapiens) (UniProt Q04721). The assay is described as follows: small molecules binding Notch2 protein – biochemical, small-molecule microarray, 635 nm fluorescence, stem cell growth factors, primary screen (AID 1073). The conditions noted are these: higher = more signal.
Chain of Neurogenic locus notch homolog protein 2 (Homo sapiens) (Q04721 whole entry, looked up, canonical isoform): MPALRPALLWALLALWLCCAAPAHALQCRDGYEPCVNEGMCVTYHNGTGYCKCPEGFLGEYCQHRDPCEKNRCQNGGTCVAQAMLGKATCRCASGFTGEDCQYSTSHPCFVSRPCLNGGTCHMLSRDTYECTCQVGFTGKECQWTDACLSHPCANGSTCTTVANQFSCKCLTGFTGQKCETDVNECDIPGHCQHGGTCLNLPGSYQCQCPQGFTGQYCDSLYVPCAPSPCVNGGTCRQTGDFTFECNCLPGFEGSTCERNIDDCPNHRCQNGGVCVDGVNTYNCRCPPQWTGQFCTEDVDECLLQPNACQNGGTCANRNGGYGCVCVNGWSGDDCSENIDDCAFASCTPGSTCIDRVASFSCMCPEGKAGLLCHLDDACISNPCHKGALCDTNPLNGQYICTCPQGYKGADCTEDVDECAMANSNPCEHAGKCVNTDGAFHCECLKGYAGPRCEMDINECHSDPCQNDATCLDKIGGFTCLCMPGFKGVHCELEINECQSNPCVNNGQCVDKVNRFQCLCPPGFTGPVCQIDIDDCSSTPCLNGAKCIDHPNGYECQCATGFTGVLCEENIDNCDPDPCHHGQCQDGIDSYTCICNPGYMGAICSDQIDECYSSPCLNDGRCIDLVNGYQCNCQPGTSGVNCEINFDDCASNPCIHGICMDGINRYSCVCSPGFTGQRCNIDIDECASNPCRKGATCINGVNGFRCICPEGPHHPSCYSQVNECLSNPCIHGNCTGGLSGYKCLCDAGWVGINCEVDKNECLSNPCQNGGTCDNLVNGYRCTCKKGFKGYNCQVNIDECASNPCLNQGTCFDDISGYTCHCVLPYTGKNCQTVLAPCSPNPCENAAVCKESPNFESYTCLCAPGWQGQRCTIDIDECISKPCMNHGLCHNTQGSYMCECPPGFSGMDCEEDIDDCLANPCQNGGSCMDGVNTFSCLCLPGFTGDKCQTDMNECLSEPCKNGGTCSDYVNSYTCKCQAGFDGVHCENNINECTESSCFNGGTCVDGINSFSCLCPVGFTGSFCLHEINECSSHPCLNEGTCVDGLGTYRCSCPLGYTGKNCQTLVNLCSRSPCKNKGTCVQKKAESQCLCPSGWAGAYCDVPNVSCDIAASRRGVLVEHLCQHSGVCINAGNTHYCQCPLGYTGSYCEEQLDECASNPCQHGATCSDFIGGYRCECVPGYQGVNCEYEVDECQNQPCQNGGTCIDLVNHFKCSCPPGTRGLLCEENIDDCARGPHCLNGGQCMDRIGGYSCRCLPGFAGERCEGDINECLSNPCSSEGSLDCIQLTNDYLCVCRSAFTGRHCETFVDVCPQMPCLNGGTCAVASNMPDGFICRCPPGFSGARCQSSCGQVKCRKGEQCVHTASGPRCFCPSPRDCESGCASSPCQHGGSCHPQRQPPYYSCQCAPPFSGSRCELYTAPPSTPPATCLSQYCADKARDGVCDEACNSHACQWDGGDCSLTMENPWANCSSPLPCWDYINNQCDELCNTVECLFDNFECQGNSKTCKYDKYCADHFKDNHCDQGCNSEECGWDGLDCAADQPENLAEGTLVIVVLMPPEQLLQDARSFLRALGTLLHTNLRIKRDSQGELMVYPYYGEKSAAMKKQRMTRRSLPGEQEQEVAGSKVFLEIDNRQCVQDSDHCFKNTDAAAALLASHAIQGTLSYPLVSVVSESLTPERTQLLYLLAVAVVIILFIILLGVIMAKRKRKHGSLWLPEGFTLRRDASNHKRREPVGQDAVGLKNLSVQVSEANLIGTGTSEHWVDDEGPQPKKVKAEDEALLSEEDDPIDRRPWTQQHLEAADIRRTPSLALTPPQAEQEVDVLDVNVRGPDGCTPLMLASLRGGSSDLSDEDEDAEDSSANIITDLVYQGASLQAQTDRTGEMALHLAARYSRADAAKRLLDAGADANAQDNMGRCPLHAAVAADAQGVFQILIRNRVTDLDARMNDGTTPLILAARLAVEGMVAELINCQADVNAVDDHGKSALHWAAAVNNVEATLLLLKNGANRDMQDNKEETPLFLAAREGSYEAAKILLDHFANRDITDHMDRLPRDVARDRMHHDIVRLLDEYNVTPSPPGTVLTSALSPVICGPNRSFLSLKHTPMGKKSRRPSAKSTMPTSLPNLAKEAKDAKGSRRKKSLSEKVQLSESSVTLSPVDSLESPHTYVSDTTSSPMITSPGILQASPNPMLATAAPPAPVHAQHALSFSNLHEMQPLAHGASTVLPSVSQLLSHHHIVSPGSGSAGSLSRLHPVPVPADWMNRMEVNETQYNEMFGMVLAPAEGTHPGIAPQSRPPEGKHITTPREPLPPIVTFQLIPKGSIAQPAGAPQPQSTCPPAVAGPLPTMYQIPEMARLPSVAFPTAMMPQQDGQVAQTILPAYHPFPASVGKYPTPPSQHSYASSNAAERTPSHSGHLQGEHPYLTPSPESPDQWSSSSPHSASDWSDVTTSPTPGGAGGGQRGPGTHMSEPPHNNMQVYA
The target of assay [6] is Pro-neuregulin-1, membrane-bound isoform (Homo sapiens) (UniProt Q02297). The assay is described as follows: small molecules binding neuregulin-1 protein – biochemical, small-molecule microarray, fluorescence 635/667, psychiatric disease protein project, primary screen (AID 1075).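 Further: score combines 667 nm spot fluorescence with signal to noise.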 The conditions noted are these: NRG1 binding, 635 nm fluorescence, higher = more signal.
Chain of Pro-neuregulin-1, membrane-bound isoform (Homo sapiens) (Q02297 whole entry, looked up, the tested form may be a part, canonical isoform): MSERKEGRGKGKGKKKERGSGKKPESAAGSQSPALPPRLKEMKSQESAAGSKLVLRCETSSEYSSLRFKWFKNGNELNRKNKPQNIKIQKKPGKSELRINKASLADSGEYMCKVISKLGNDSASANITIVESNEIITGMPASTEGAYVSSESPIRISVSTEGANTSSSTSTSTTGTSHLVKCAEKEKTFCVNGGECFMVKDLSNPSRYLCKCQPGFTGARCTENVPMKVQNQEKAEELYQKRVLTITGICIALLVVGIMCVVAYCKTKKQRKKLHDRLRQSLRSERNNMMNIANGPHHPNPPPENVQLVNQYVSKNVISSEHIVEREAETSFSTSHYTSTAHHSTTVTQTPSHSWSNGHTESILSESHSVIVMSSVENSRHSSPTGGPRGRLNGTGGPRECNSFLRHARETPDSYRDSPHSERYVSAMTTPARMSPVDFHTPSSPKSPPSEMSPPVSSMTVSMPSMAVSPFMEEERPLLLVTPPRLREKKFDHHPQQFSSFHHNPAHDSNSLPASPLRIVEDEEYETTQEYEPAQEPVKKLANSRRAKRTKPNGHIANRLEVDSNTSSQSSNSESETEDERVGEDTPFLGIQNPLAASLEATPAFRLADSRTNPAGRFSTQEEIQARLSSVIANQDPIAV
For assay [7], the system named is Neuregulin-1 EGF-like domain. The assay is described as follows: small molecules binding NRG1 EGF domain – biochemical, small-molecule microarray, 635 nm fluorescence, primary screen (AID 1081).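 Further: binding of the protein to compounds printed on small-molecule microarray slides.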 The settings on record: higher = more signal.
Assay [8] is described as follows: FRG1 expression reporter modulators in myotubes – cell-based, C2C12 myotubes, firefly/Renilla luciferase, luminescence, FRG1 inhibition for FSHD, primary screen (AID 1084). The conditions noted are these: FRG1 promoter luciferase, higher = more signal, called active from +8 up or from −8 down.
The nature of assay [9]: small molecules captured by biotinylated probe aFST – biochemical, small-molecule microarray, fluorescence 635/667, stem cell growth factor project, primary screen (AID 1086).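 Further: score merges 667 nm fluorescence with signal-to-noise of each printed compound spot.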 The conditions noted are these: higher = more signal.
Assay [10] can be described thus: binders of probe aHhip on microarray, primary screen, stem cell growth factor project, biochemical, small-molecule microarray, fluorescence 635/667 (AID 1087).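 Further: score merges spot fluorescence at 667nm with spot signal to noise ratio.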 The settings on record: higher = more signal.
The test system of assay [11] is PRMT1 (protein arginine N-methyltransferase 1). The assay is described as follows: small molecules binding arginine methyltransferase PRMT1 – biochemical, small-molecule microarray, 635 nm fluorescence, primary screen (AID 1088).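 Further: binding of Prmt1 protein to compounds spotted on small-molecule microarray slides.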 The settings on record: higher = more signal.
Assay [12] in a line: growth effects on S. cerevisiae YJM789 – YJM789 clinical isolate, OD600, 24 h, basal, primary screen (AID 1089).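 Further: growth of clinical yeast isolate S. cerevisiae YJM 789 seeded 1000 cells per well; test concentration not given here.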 The settings on record: higher = more signal, called active from +8 up or from −8 down.
A short description of assay [13]: S. pombe growth modifiers, basal conditions – strain 972, OD600, 24 h, no modulator, primary screen (AID 1090).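 Further: basal condition with compound alone and no growth modifier present; test concentration not given here.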 The settings on record: S. pombe 972 growth, higher = more signal, called active from +8 up or from −8 down.
The nature of assay [14]: budding yeast growth modifiers under rapamycin – strain BY4716, OD600, 96 h, primary screen (AID 1091). Further: test concentration not given here. The conditions noted are these: S. cerevisiae BY4716 + rapamycin, higher = more signal, called active from +8 up or from −8 down.
For assay [15], the target named is Torsin-1A-interacting protein 2 (Homo sapiens) (UniProt Q8NFQ8). The assay is described as follows: small molecules binding lysate-expressed LULL1 – cell lysate, human LULL1 lysate, 635/667 nm fluorescence, primary screen (AID 1092).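 Further: probe is lysate of COS7 cells overexpressing human LULL1; score merges per-feature 667 nm fluorescence with signal-to-noise.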 The conditions noted are these: small-molecule microarray, hLULL1 lysate binding, 635 nm fluorescence; higher = more signal.
Chain of Torsin-1A-interacting protein 2 (Homo sapiens) (Q8NFQ8 whole entry, looked up): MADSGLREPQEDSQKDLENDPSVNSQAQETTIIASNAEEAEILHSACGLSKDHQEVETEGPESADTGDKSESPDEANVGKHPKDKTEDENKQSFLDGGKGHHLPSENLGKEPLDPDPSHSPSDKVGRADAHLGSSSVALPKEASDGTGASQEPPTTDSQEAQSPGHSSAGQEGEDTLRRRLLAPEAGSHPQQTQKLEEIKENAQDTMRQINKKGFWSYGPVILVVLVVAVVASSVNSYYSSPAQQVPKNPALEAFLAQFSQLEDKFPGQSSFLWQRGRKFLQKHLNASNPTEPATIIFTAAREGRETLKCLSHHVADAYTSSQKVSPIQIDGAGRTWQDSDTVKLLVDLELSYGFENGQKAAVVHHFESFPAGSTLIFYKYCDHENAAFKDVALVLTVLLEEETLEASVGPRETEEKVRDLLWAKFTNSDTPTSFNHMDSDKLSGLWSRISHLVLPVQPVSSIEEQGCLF
A short description of assay [16]: optical density change of DRC41 E. coli – strain DRC41, OD650, 24 h, E. coli filamentation project, primary screen (AID 1093).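 Further: MC1000 strain lacking acrAB efflux and sulA so SOS filamentation is blocked; test concentration not given here.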 The conditions noted are these: E. coli DRC41 growth, higher = more signal, called active from +8 up or from −8 down.
A short description of assay [17]: probe aLefty2 binding to arrayed compounds – biochemical, biotinylated probe, 635/667 nm fluorescence, primary screen (AID 1094).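 Further: score merges spot fluorescence near 667 nm with spot signal-to-noise ratio.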 The settings on record: small-molecule microarray, higher = more signal.
The test system of assay [18] is Noggin (protein binding on small-molecule microarray). The assay is described as follows: small molecules binding Noggin protein – biochemical, 635/667 nm fluorescence, primary screen (AID 1095).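 Further: score merges 667 nm feature fluorescence with signal to noise over triplicate slides.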 The conditions noted are these: 635 nm fluorescence, higher = more signal.
In assay [19] the target is Neurogenic locus notch homolog protein 3 (Homo sapiens) (UniProt Q9UM47). The assay is described as follows: small molecules binding NOTCH3 protein – biochemical, 635/667 nm fluorescence, primary screen (AID 1096). The settings on record: small-molecule microarray, 635 nm fluorescence, higher = more signal.
Assay [20] is described as follows: probe aEGFR binding to arrayed compounds – biochemical, biotinylated probe, 635/667 nm fluorescence, primary screen (AID 1097).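 Further: probe is a biotinylated anti-EGFR antibody binding compounds printed on slides; score combines fluorescence near 667 nm and signal to noise of each spot.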 The conditions noted are these: small-molecule microarray, higher = more signal.

For the molecule `CC(CO)N1C(=O)[C@@H]2C3C(=O)OCCC=C[C@H]3OC23C=CCN(CCN2CCOCC2)C(=O)[C@@H]13` (stereo not given in full), the composite z-score in assay [1] is -0.316 and 0.246; in assay [2], -1.28 and 0.759; in assay [3], -0.166 and -0.085; in assay [4], -0.376 and -0.591; in [5], -0.0931 and 0.0406; in assay [6], -0.256 and 1.91. For the same molecule, the composite z-score is 0.678 and 0.666 in assay [7]; 0.106 and 0.0417 in assay [9]; -0.399 and -0.119 in assay [10]; -0.353 and 1.34 in [11]; -0.634 and 3.22 in [15]; -0.186 and 0.166 in assay [17]. The composite z-score in assay [18] was -0.0409 and 0.0947; in assay [19], 0.331 and 0.465; in assay [20], -0.207 and -0.0046. Also, the z-score in assay [8] is 0.12 (inactive) and 0.497 (inactive); in assay [12] it was 0.517 (inactive) and -1.32 (inactive); in [13] it was -0.0581 (inactive) and -1.22 (inactive); in assay [14], 0.565 (inactive) and -0.233 (inactive); in [16], -0.381 (inactive) and -0.16 (inactive).

For the molecule `CCOC(=O)[C@@H]1CC=C2CC1C(=O)N1CCC[C@@H]1[C@H]2O[Si](C)(C)C(C)(C)C` (stereo not given in full), the composite z-score in assay [1] was -0.116 and -0.386; in assay [2], -0.323 and -0.427; in assay [3], -0.157 and -0.282; in [4], -0.833 and -1.22; in [5], -1.16 and -1.46; in [6] it was -0.653 and -0.709. Besides, the composite z-score was -1.69 and -0.727 in assay [7]; -0.0907 and -1.25 in assay [9]; -0.0994 and -0.252 in [10]; -0.884 and -1.29 in assay [11]; -0.664 and -0.302 in assay [15]; -0.0807 and -0.347 in [17]. For the same molecule, the composite z-score was -0.462 and -0.414 in assay [18]; -0.529 and -2.04 in assay [19]; -0.218 and -0.273 in [20]. Further, the z-score was 0.678 (inactive) and -1.08 (inactive) in assay [8]; -0.541 (inactive) and -2.68 (inactive) in assay [12]; -1.43 (inactive) and -19.5 (active) in assay [13]; 0.119 (inactive) and -1.52 (inactive) in assay [14]; -0.988 (inactive) and -0.253 (inactive) in assay [16].

Take `C[N+](C)(C)CCCCNC(=O)[C@@H]1C[C@@H]2C(=O)N[C@@H](CCCC[N+](C)(C)C)C(=O)N2[C@@H]1c1cccc(OCCO)c1`: the composite z-score in assay [1] was -0.0301 and -0.304; in assay [2], 2.1 and 2.23; in assay [3], -0.0909 and -0.0573; in assay [4], 1.07 and 1.2; in assay [5], 0.556 and 0.0462; in assay [6], -0.181 and -0.179. Further, the composite z-score in [7] is 1.07 and 1.16; in [9], 0.311 and 0.464; in assay [10] it was 0.463 and -0.0994; in [11], 1.53 and 0.995; in assay [15], 0.864 and 2.09; in assay [17] it was 0.387 and 0.268. For the same molecule, the composite z-score in assay [18] is 2.03 and 1.71; in assay [19], 1.05 and 1.09; in assay [20] it was 0.399 and 0.56. The z-score in assay [8] was -0.101 (inactive) and 0.844 (inactive); in [12], 1.27 (inactive) and 0.389 (inactive); in assay [13], -0.352 (inactive) and -0.297 (inactive); in assay [14], -0.483 (inactive) and -1.92 (inactive); in assay [16], 0.616 (inactive) and 0.374 (inactive).

As to `C=CCN(C(=O)C1N(CCOCCO)C(=O)C2C(C(=O)O)C3C=CC21O3)c1ccc(OC)cc1` (stereo not given), the composite z-score in assay [1] was 1.11 and 1.65; in [2], -1.59 and -1.21; in [3], -0.184 and -0.254; in [4] it was -0.719 and -1.97; in [5], -2.35 and -1.84; in [6] it was 0.555 and 2.07. For the same molecule, the composite z-score in assay [7] is 0.328 and 0.86; in assay [9] it was -0.654 and -0.932; in assay [10], -0.581 and -0.349; in assay [11], -0.968 and -2.33; in assay [15], -0.408 and 1.86; in assay [17] it was -0.158 and 0.0873. In addition, the composite z-score in assay [18] was -1.79 and -3.14; in assay [19], -0.59 and -0.715; in [20] it was -0.348 and -0.276. For the same molecule, the z-score was -0.408 (inactive) and -0.715 (inactive) in assay [8]; -0.248 (inactive) and -0.0945 (inactive) in assay [12]; -0.188 (inactive) and -0.571 (inactive) in assay [13]; -0.348 (inactive) and -0.662 (inactive) in [14]; 0.612 (inactive) and 1.52 (inactive) in [16].
